# Assay results taken from PubChem BioAssay (NCATS).
# Results filed as inconclusive are left out. A call without a number means that no potency is given here. Unmarked numbers belong to inactive results. Active and inactive are the calls of the source. Calls come from the whole dose curve; as a rule, active = well fitted inhibition curve with a large enough effect; inconclusive = small, poorly fitted or top-dose-only effect; inactive = no such curve, though single readings can be large or run the other way.
# Key:
# [1] = system: Zika virus NS2B-NS3 protease (unlinked complex); test: Primary screen GU Rhodamine qHTS for Zika virus inhibitors: Unlinked NS2B-NS3 protease assay (AID 1347159); note: nearly all actives have a fitted effect of over 60% in size; note: potency is the fitted concentration of half-maximal effect
# Outline: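 Noncovalent NS2B hydrophilic domain/NS3 protease complex (25 nM final) in 10 mM Tris-HCl pH 8.0, 0.01% Tween 20, preincubated 15 min with compounds (up to 114 microM), then 1.5 microM Rhodamine110 substrate. Fluorescence change over 15 min fitted to 4-parameter Hill.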
# [2] = system: Zika virus NS2B-NS3 protease (linked construct); test: Primary screen NINDS Rhodamine qHTS for Zika virus inhibitors (AID 1347160); note: nearly all actives have a fitted effect of over 55% in size
# Outline: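 Purified NS2B-NS3 protease with the NS2B hydrophilic domain joined by a flexible linker (25 nM) in 10 mM Tris-HCl pH 8.0, 0.01% Tween 20, preincubated 15 min at RT with compound; Rhodamine110 peptide substrate 1.5 µM; fluorescence change over 15 min; 4-parameter Hill fit.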
smiles,measurement,setting,value
Cc1cc(NC(=O)Nc2ccc(F)c(F)c2)n(-c2ccccc2)n1,Potency,[1],inactive
same,Potency,[2],inactive
CC1OC(OC2C(OC3C(O[C@H]4CC[C@@]5(C)C(CC[C@]6(C)C5C(=O)C=C5C7CC(C)(C)CC(O)[C@]7(C)CC[C@]56C)C4(C)C)OC(C(=O)O)C(O)C3O)OCC(O)C2O)C(O)C(O)C1O (some centres not stated),Potency,[1],inactive
same,Potency,[2],inactive
CS(=O)(=O)NCC1CCC(Nc2nc3c(s2)CCSc2ccccc2-3)CC1 (configuration not stated),Potency,[1],inactive
same,Potency,[2],inactive
CC(O)CO[C@@H]1O[C@H](CO)[C@@H](O)[C@H](O)[C@H]1O (some centres not stated),Potency,[1],inactive
same,Potency,[2],inactive
COc1cccc(-c2cc(NCc3ccc4c(c3)OCO4)nc(N)n2)c1,Potency,[1],inactive
same,Potency,[2],inactive
CC1(C)CC[C@]23CO[C@@]4(CCC5[C@@]6(C)CC[C@H](O[C@@H]7OC[C@H](O[C@@H]8O[C@H](CO)[C@@H](O)[C@H](O)[C@H]8O)[C@H](O)[C@H]7O[C@@H]7O[C@H](CO)[C@@H](O[C@@H]8O[C@H](CO)[C@@H](O)[C@H](O)[C@H]8O)[C@H](O)[C@H]7O)[C@@](C)(CO)C6CC[C@@]5(C)[C@]4(C)C[C@H]2OC2OCC(O)C(O)C2O)C3C1 (some centres not stated),"activity change, negative = inhibition",[1],15.7% [at 19.1 µM]
same,outcome,[2],inactive [at 10.7 µM]
CCCCNc1ncc2c(-c3ccc(CN4CCN(C)CC4)cc3)cn(C3CCC(O)CC3)c2n1 (configuration not stated),Potency,[1],inactive
same,Potency,[2],inactive
C[C@@H]1O[C@@H](O[C@@H]2CO[C@@H](O[C@H]3CC[C@@]4(C)C(CC[C@]5(C)C4CC=C4[C@@H]6CC(C)(C)CC[C@]6(C(=O)O[C@@H]6O[C@H](CO)[C@@H](O)[C@H](O)[C@H]6O)CC[C@]45C)[C@]3(C)CO)[C@H](O)[C@H]2O[C@@H]2O[C@H](CO)[C@@H](O)[C@H](O)[C@H]2O)[C@H](O)[C@H](O)[C@H]1O (some centres not stated),Potency,[1],inactive
same,Potency,[2],inactive
CC(O)/C=C/C1(O)C(C)C(O[C@@H]2O[C@H](CO)[C@@H](O)[C@H](O)[C@H]2O)C(O)CC1(C)C (some centres not stated),Potency,[1],inactive
same,Potency,[2],inactive
C=C1CC[C@@H]2[C@@](C)(CO[C@@H]3O[C@H](CO)C(O)[C@H](O)C3O)[C@H](O)CC[C@@]2(C)[C@@H]1CC/C(C)=C/CO (some centres not stated),Potency,[1],inactive
same,Potency,[2],inactive
COc1ncc(Nc2ncc([C@@H](C)N3CCN(S(C)(=O)=O)CC3)cc2-c2nc(C)nc(N)n2)cc1F,Potency,[1],44.7 µM (active)
same,Potency,[2],inactive
FC(F)(F)c1ccc(Nc2nc(-c3c(C(F)(F)F)nc4ccccn34)cs2)cc1,Potency,[1],inactive
same,Potency,[2],inactive
O=C(Nc1c(-c2cccs2)nc2ccccn12)c1ccc(Cl)cc1,Potency,[1],inactive
same,Potency,[2],inactive
COc1cc(-c2ncn(/C=C\C(=O)OC(C)C)n2)cc(C(F)(F)F)c1,Potency,[1],inactive
same,Potency,[2],inactive
CC(=O)c1cc2c(cc1O)OC(C)(C)C=C2,Potency,[1],inactive
same,Potency,[2],inactive
Nc1nc2c(ncn2[C@@H]2O[C@@H]3COP(=O)(O)O[C@H]3[C@H]2O)c(=O)[nH]1,Potency,[1],inactive
same,Potency,[2],inactive
CC(C)(C)c1cc(Br)cc([C@H](CC(=O)O)NC(=O)CNC(=O)c2cc(O)cc(NC3=NCC(O)CN3)c2)c1 (some centres not stated),Potency,[1],inactive
same,Potency,[2],inactive
OC[C@@]1(O)CO[C@@H](OC[C@H]2O[C@@H](Oc3c[nH]c4ccccc34)[C@H](O)[C@@H](O)[C@@H]2O)[C@@H]1O,Potency,[1],inactive
same,Potency,[2],inactive
COC(=O)CC(C)(O)CC(=O)OCc1ccc(O[C@@H]2O[C@H](CO)[C@@H](O)[C@H](O)[C@H]2O)cc1 (some centres not stated),Potency,[1],inactive
same,Potency,[2],inactive
CC[C@@H](O)C[C@@H]1C(C)=C[C@@H]2CCCC[C@@H]2[C@@]1(C)C(=O)O,Potency,[1],inactive
same,Potency,[2],inactive
CC(=O)N[C@@H](CCCCN)C(=O)N(C)[C@@H](CC(C)C)C(=O)N[C@H](C(=O)N(C)[C@@H](Cc1ccccc1)C(=O)N[C@H](Cc1ccccc1)C(N)=O)C(C)C,"activity change, negative = inhibition",[1],0% [at 11.5 µM]
same,"activity change, negative = inhibition",[2],25% [at 4.91 µM]
CN1CCN(c2ccc(C(=O)Nc3n[nH]c4ccc(Cc5cc(F)cc(F)c5)cc34)c(NC3CCOCC3)c2)CC1,Potency,[1],inactive
same,Potency,[2],inactive
O=C(C(c1ccccc1)c1ccccc1)N1CCN(CC(O)COc2cccc3ncccc23)CC1 (configuration not stated),Potency,[1],inactive
same,Potency,[2],inactive
O=C(c1cccc(Cl)c1F)N1CCN(Cc2cccc(Nc3nccs3)n2)CC1,Potency,[1],inactive
same,Potency,[2],inactive
COC1CC(OC2CCC3(C)C(=CCC4C3C(OC(C)=O)C(OC(=O)/C=C/c3ccccc3)C3(C)C(C(C)O)CCC43O)C2)OC(C)C1OC1CC(OC)C(OC2OC(C)C(OC3OC(CO)C(O)C(O)C3O)C(OC)C2O)C(C)O1 (configuration not stated),"activity change, negative = inhibition",[1],0.295% [at 19.1 µM]
same,"activity change, negative = inhibition",[2],23.5% [at 10.7 µM]
C=C(C(=O)O)C1CC(O)C2(C)CCCC(=C)C2C1 (configuration not stated),Potency,[1],inactive
same,Potency,[2],inactive
